Pf growth 48h: inhibits P. falciparum growth in the first generation, 48 h; 310,000 compounds, 5.9% hits; AID 504832; Potency, µM (top dose mostly 28.7 µM), without a hit: at the highest dose activity change, negative = inhibition, actives largely listed as inhibitors; P. falciparum luciferase growth in erythrocytes, 48 h; active = well fitted inhibition curve with a large enough effect; inconclusive = small, poorly fitted or top-dose-only effect, or another doubt; inactive = no such curve, though single readings can be large or run the other way; note: % is set by controls: 0 for no effect and ±100 for the full control effect
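Growth was read as firefly luciferase luminescence after a 48 h, 37 C, 5% CO2 exposure of compounds to reporter-bearing P. falciparum cultures (0.1% parasitemia, 2% hematocrit final) in Albumax-supplemented RPMI 1640.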
NS1 function inh: influenza NS1 inhibition; 270,000 compounds, 0.4% hits; AID 2326; Potency, µM (top dose mostly 46.1 µM), inactives show at the highest dose activity, positive = more growth; note: actives are rising curves; nearly all actives have a fitted effect of over 50% in size
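S. cerevisiae expressing influenza A NS1, grown in glucose, washed, then diluted 1:100 into pH 6.0 -URA galactose medium with 23 nl compound. Growth recovery read as OD600; NS1-free strain serves as control.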
Pf growth 96h: P. falciparum growth inhibition at 96 hour, primary screen for plastid delayed-death inhibitors; P. falciparum luciferase reporter growth, 96 h; Potency, µM (doses to about 28.7 µM), without a hit: at the highest dose activity change, negative = inhibition, usual class: inhibitors; 320,000 compounds, 6.9% hits; AID 504834; active = well fitted inhibition curve with a large enough effect; inconclusive = small, poorly fitted or top-dose-only effect, or another doubt; inactive = no such curve, though single readings can be large or run the other way; note: % is set by controls: 0 for no effect and ±100 for the full control effect
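Parasite growth measured via integrated firefly luciferase reporter in P. falciparum. Infected erythrocytes at 2% hematocrit, 0.05% parasitemia final were treated 96 hours at 37 C under 5% CO2, and luminescence was read.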
SARS PLpro yeast: inhibitors of SARS-CoV papain-like protease in yeast; S. cerevisiae expressing SARS-CoV PLpro, growth rescue; Potency, µM (doses to about 32.9 µM), for the others: at the top dose activity, positive = growth rescue, actives largely listed as activators; 330,000 compounds, 0.19% hits; AID 485353; note: 0% is about no effect; nearly all actives have a fitted effect of over 55% in size
* hit, by the source's call; u = inconclusive; x = not tested or not shown. Hits are enriched below; roughly 10% of the tested compounds scored in any of these assays. Unless noted, calls come from the whole dose curve. Potency is the fitted concentration of half-maximal effect.

SMILES	Pf growth 48h	NS1 function inh	Pf growth 96h	SARS PLpro yeast
Nc1ccc2nc(CCCCc3nc4ccccc4[nH]3)[nH]c2c1	u	-7%	u	-3%
COc1ccccc1NS(=O)(=O)c1ccc2oc(N)nc2c1	-16%	-5%	10%	8%
CC(Oc1ccc(Cl)cc1)C(=O)N1CCN(C(=O)c2ccco2)CC1 (stereo not drawn)	-23%	x	1%	-5%
COc1ccc2sc(N(CCCN(C)C)C(=O)c3ccc(S(=O)(=O)N4CCCc5ccccc54)cc3)nc2c1	7.4µM*	x	8.3µM*	2%
CCn1cnc2sc(C(=O)Oc3ccc(Br)cc3)c(C)c2c1=O	54%	x	2.9µM*	-3%
Cn1c(SCC(=O)Nc2cccnc2Cl)nc2ccccc21	x	x	x	-1%
COCCNC(=O)C(=O)Nc1cc2c3c(c1)C(C)C(=O)N3CCC2 (stereo not drawn)	34%	5%	104%	0%
Cc1cccc2nc(CSc3nc4[nH]ncc4c(=O)n3-c3ccccc3Cl)cc(=O)n12	9.3µM*	0%	9.3µM*	29%
O=C(Nc1ccc2ccccc2c1)[C@@H]1C[C@H]1[C@@H](NP(=O)(c1ccccc1)c1ccccc1)c1ccccc1	9.3µM*	u	u	-17%
O=C(c1ccco1)N1CCN(Cc2nnc(-c3cccc(Br)c3)o2)CC1	5%	-19%	-4%	-3%
Oc1ccc(COC2CCN(Cc3ccccc3)C2)c2cccnc12 (stereo not drawn)	8.3µM*	x	12µM*	2%
CC(=NCC1CCCO1)c1c(O)n(C2CCCCC2)c(=O)[nH]c1=O (stereo not drawn)	-14%	-2%	-21%	-1%
OCC1(Cc2cccc(Cl)c2)CCCN(Cc2cn[nH]c2C2CCCCC2)C1 (stereo not drawn)	12µM*	0%	8%	0%
Cc1cccc(CN2CCN(Cc3ccc(Cl)cc3)CC2)c1	x	1%	u	-1%
O=C(CN(c1ccccc1)S(=O)(=O)c1ccccc1)Nc1ccccc1C(=O)NCc1ccco1	0%	-10%	157%	14%
COc1cccc(/C=C(/C(=O)OCC(=O)NC2CCCC(C)C2C)c2ccccc2)c1 (stereo not drawn)	13µM*	-18%	u	-28%
CC(=O)/C(=N\Nc1ccccc1)Oc1ccc([N+](=O)[O-])cc1	9.3µM*	10%	10µM*	-3%
O=C(c1ccc2c(c1)OCO2)N1CCC2(CC1)Oc1ccc(Cl)cc1C(=O)C21CC(c2ccccc2)=NO1 (stereo not drawn)	12µM*	9%	13µM*	1%
CC(C)C[C@@H](CO)N(Cc1ccccc1)S(=O)(=O)N(Cc1ccccc1)[C@H](CO)CC(C)C	4.7µM*	x	u	-16%
COc1cccc(CNC(=O)c2cc(S(=O)(=O)N3CCCC3)cn2C)c1	13µM*	3%	12µM*	0%
CC(C)(C)OC(=O)[C@H](Cc1ccccc1)NC(=O)c1nc[nH]c1C(=O)NCc1ccccc1	-1%	22%	1%	-2%
CC(=O)N1N=C(c2ccccc2O)CC1c1cccs1 (stereo not drawn)	-5%	-15%	3%	-6%
C1CC1Cc1noc(CN2CCN(C3C4CC5CC(C4)CC3C5)CC2)n1 (stereo not drawn)	20%	8%	13µM*	0%
Cc1cc(NC(=O)c2c(F)cccc2F)n(-c2nc3ccccc3[nH]2)n1	7.4µM*	1%	-94%	5%
CN1C(=O)N(c2nnc(C(C)(C)C)s2)C(=O)C1c1ccccc1 (stereo not drawn)	30%	0%	30%	1%
SMILES	Pf growth 48h	NS1 function inh	Pf growth 96h	SARS PLpro yeast
COc1cccc(CN2CCN(Cc3nc(-c4cccs4)oc3C)CC2CCO)c1 (stereo not drawn)	9.3µM*	1%	u	-1%
O=C1c2ccccc2NC2CCCCC12 (stereo not drawn)	1.9µM*	-112%	3%	-41%
O=C(O)c1cc(NCc2cccs2)ccc1N1CCOCC1	18%	-6%	-17%	-1%
O=C1OC(/C(=C\Nc2cc(Cl)ccc2O)[N+](=O)[O-])c2ccccc21 (stereo not drawn)	10µM*	x	u	-21%
Cc1cc(C)nc(N2CCCC(C(=O)NCc3cccs3)C2)n1 (stereo not drawn)	5%	-7%	u	-1%
Cc1ccccc1-c1cc(C(=O)NCc2cccc(C(F)(F)F)c2)nn1CC1CC(c2cccc([N+](=O)[O-])c2)=NO1 (stereo not drawn)	3.7µM*	x	6.6µM*	-6%
COC(=O)[C@@]1(Cc2ccc(F)cc2)[C@H]2c3cc(C(=O)N4CCCC4)n(CCCNc4ncc(C(F)(F)F)cc4Cl)c3C[C@H]2CN1C(=O)c1ccccc1	2.1µM*	u	u	-1%
O=C(NCc1ccccc1)C1CCC(=O)N(CCCN2CCCC2=O)C1 (stereo not drawn)	24%	-4%	59%	0%

Source: PubChem
